Screening data (PubChem)
A selection: hits, their analogues and other compounds. The true share with any hit is near 6.7%.
KB-V1 cytotox = qHTS assay for MDR1-selective chemotherapeutics: Primary screen using the drug-selected MDR subline cells KB-V1; KB-V1 MDR cells viability, CellTiter-Glo, 72 h; Potency, µM (highest dose often 46.1 µM), most hits filed as cytotoxic; hit rate 3.4% among 400,000; AID 1347076, 2019; further: on the % scale 0 is the no-effect control and ±100 the full control effect; nearly all actives have a fitted effect of over 60% in size
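KB-V1, DMEM (no phenol red) + 10% FBS; cpd pin-transferred, titration series; 72 h, 37 degrees C; CellTiter-Glo, luminescence. Data normalized, curve-fit.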
SW480 rereplic = A quantitative high throughput screen for small molecules that induce DNA re-replication in SW480 colon adenocarcinoma cells | SW480 DNA re-replication, Hoechst DNA content imaging, 48 h | Potency, µM (series often up to 46.1 µM), for the others: at the top dose re-replication activation, hits mostly activators | hit rate 1.8% among 340,000 | AID 624297, 2012; further: % of control where 0% means no effect; nearly all actives have a fitted effect of over 55% in size
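Quantitative HTS format with DMSO vehicle controls; 48 hr drug incubation at 37 C, then 40 min Hoechst staining and scanning imager measurement at 405 nm excitation.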
KB-3-1 tox = qHTS assay for MDR1-selective chemotherapeutics: Primary screen using the parental adenocarcinoma cell KB-3-1; KB-3-1 viability, CellTiter-Glo ATP luminescence, 72 h; Potency, µM (series often up to 46.1 µM), actives largely listed as cytotoxic; hit rate 1.4% among 400,000; AID 1347075, 2019; further: on the % scale 0 is the no-effect control and ±100 the full control effect; nearly all actives have a fitted effect of over 60% in size
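Screening of KB-3-1 cells (DMEM, 10% FBS, phenol-red free) ran from lowest to highest compound concentration; after 72 h at 37 °C viability was read luminescently and curves fitted.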
PINK1 expr mod = A Quantitative High throughput Screen to Identify Chemical Modulators of PINK1 Expression; PINK1 immunofluorescence, high-content cytometry, 24 h; Potency, µM (doses to about 76.6 µM), inactives show top-dose activation (PINK1 increase), hits mostly activators; hit rate 0.2% among 410,000; AID 624263, 2012; active means well fitted activation curve with a large enough effect; inconclusive means small, poorly fitted or top-dose-only effect; cell line not stated here; further: % of control where 0% means no effect; nearly all actives have a fitted effect of over 65% in size
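Stable cell line treated 24 h with compounds at 5 concentrations (CCCP controls), then fixed and immunostained for PINK1 plus nuclear and cell stains; PINK1 immunofluorescence quantified by laser-scanning microplate cytometry.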
MCF10A rereplic = A quantitative high throughput screen for small molecules that induce DNA re-replication in MCF 10a normal breast cells. MCF 10A DNA re-replication, Hoechst nuclear intensity, 48 h. Potency, µM (titrated, usually from 46.1 µM), for inactives: at the highest dose activity, positive = re-replication, actives largely listed as activators. hit rate 2.9% among 350,000; further: % of control where 0% means no effect; nearly all actives have a fitted effect of over 50% in size
Active calls of the source: *; i = inactive; ? = inconclusive; / = not tested or not shown; [ ] = remark or other dose. Unless noted, the call rests on the fitted dose curve; in most records, active means well fitted curve in the direction sought with a large enough effect; inconclusive means small, poorly fitted or top-dose-only effect, or another doubt; inactive means no such curve, though single readings can be large; an effect the other way counts as inactive or inconclusive. Potency means the concentration at half of the fitted maximal effect.

SMILES | KB-V1 cytotox | SW480 rereplic | KB-3-1 tox | PINK1 expr mod | MCF10A rereplic
Cc1cccc(-c2nnn3c2nc(NCCc2ccc(S(N)(=O)=O)cc2)c2ccccc23)c1 | i | 2.3µM* | i | 0% | 5.2µM*
Cc1cc(C(=O)CSc2nnnn2C)c(C)n1-c1ccc2c(c1)OCCO2 | 21µM* | 4% | i | 4% | ?
C[C@H]1CN([C@@H](C)CO)C(=O)c2cc(Br)cnc2O[C@@H]1CN(C)S(=O)(=O)c1ccccc1 | i | / | i | 1% | /
CC(CNC(=O)CN1C(=O)NC2(CCOc3ccccc32)C1=O)c1ccccc1 (configuration not stated) | ? | 6% | i | 0% | 9%
Cc1cccc(C)c1NC(=O)CCCSc1nnc(-c2ccc(F)cc2)n1-c1ccccc1 | 2.3µM* | 2% | 16µM* | 1% | ?
FC(F)(F)c1cc(-c2ccco2)nc(N2CCN(Cc3ccccc3)CC2)n1 | i | 3% | i | 12%[38.3 µM] | 13µM*
CCc1ccc(NC(=O)CN2C(=O)c3ccccc3Sc3ccc(C(=O)N4CCCC4)cc32)cc1 | i | / | i | 3% | /
COc1ccc(S(=O)(=O)Nc2ccc3c(c2)N(C(C)=O)CCC3)cc1 | i | 2% | i | 8% | 24%
CCOC(=O)C1=C(C)NC2=C(C(=O)CCC2)C1c1ccc(O)c(OCC)c1 (configuration not stated) | ? | -20% | i | -1% | -48%
COc1ccc(NC(=O)N2CCC(CN3CCCC3)CC2)c(OC)c1 | / | / | / | 0% | /
O=S(=O)(Nc1ccc2c(c1)OCCO2)c1cccc2cccnc12 | 16µM* | -8% | i | 2% | -4%
CCCc1nnc2n1N=C(c1ccc(C)cc1)CS2 | i | -7% | i | 2% | 1%
COC(=O)[C@@]12C[C@@H](CC(=O)N3CCCC3)C(=O)N(Cc3cccc4ccccc34)C1=CCC(C)(C)C2 | 13µM* | / | ? | / | /
O=C(CSc1ccc2c(c1)OCCO2)NCCN1C(=O)CSC1=O | ? | -4% | i | 1% | 0%
COc1ccccc1N1CCN(C(=O)C2=CC=CN3CCS(=O)(=O)N=C23)CC1 | i | -19% | ? | 4% | -10%
O=C(Nc1ccc(Cl)cc1)C1CCCCN1S(=O)(=O)c1ccccc1 (configuration not stated) | 3.7µM* | ? | 23µM* | 14% | ?
Cc1ccccc1C(=O)Nc1ccccc1C(=O)OCc1cc(=O)n2ccsc2n1 | i | / | i | 2% | /
Cc1ccc(-c2nc(C(=O)NCc3ccc(Cl)cc3)c3n2CCCCC3)cc1 | 13µM* | / | ? | 3% | /
O=C(CN1CCOCC1)Nc1nc(-c2ccccc2)cs1 | i | -7% | i | 3% | 2%
COC(=O)c1ccc2[nH]c3cccc(/C(=C/c4ccccc4)c4ccccc4)c3c2c1 | ? | 1% | ? | -1% | 12µM*
O=C(CN1N=C(c2ccccc2)CCC1=O)NCc1ccc(F)cc1Cl | / | / | / | -1% | /
COc1ccc(C(=O)C2CCCN(Cc3cccn3-c3ccccn3)C2)c(OC)c1 (configuration not stated) | ? | 6% | i | 40µM* | 28%
OC(CBr)C[n+]1cc(Br)cc2ccccc21 (configuration not stated) | i | / | i | 0% | /
CCn1c(N2CCN(S(=O)(=O)c3ccccc3C(F)(F)F)CC2)nc2ccccc21 | 18µM* | 11% | i | 1% | ?
CCN(CC)S(=O)(=O)c1ccc(C(=O)NCCSc2c(-c3ccc(OC)cc3)[nH]c3ccccc23)cc1 | i | / | i | 1% | /
SMILES | KB-V1 cytotox | SW480 rereplic | KB-3-1 tox | PINK1 expr mod | MCF10A rereplic
CCCC(=O)N1CCCC(c2cc(C(=O)Nc3ccccc3)no2)C1 (configuration not stated) | i | / | i | 0% | /
Cc1ccc(CNC(=O)CSc2nc(=O)n3ccc(C)cc3n2)cc1 | i | / | i | -1% | /
COC(=O)c1ccc(C(=O)NCC2Cc3cccc(-c4ccc(C(=O)OC)cn4)c3O2)cc1 (configuration not stated) | / | / | / | -1% | /
CS(=O)(=O)N1CCC2(CCN(C(=O)Nc3cccc(C#N)c3)CC2)CC1 | / | / | / | 0% | /
CC(Oc1ccc(F)cc1)C(=O)Nc1cc(-c2ccc(F)c(F)c2)no1 (configuration not stated) | / | / | / | 1% | /
CC1=NN(C(N)=S)C(=O)C1N=Nc1ccccc1Cl (configuration not stated) | i | 8.2µM* | i | 4% | ?
Cc1nc(SCC(=O)Nc2ccc3c(c2)OCCO3)c2oc3ccccc3c2n1 | 16µM* | -1% | i | 5%[38.3 µM] | 103%
CCOC(=O)c1ccc(S(=O)(=O)N2CCN(Cc3cc4c(cc3O)OCO4)CC2)cc1 | i | -5% | i | 0% | 2%
O=C1NC(=Nc2ccc(Cl)cc2)SC1Cc1cc(Cl)ccc1Cl (configuration not stated) | 15µM* | 2% | i | ? | ?
Cc1ccc(N(CC(N)=O)C2SC(=O)N(Cc3ccccc3)C2=O)cc1 (configuration not stated) | i | ? | i | 1%[38.3 µM] | 21µM*
CCOC(=O)c1c(NC(=O)c2nc(SCC)ncc2Cl)sc2c1CCCC2 | i | / | i | 0% | /
COc1cc(OC)c(NC(=O)c2cn(C3CCCC3)c(=O)c3c2c2ccccc2n3C)cc1Cl | i | / | i | -1% | /
CCc1ccccc1NC(=O)CC(NCc1ccccc1)C(=O)O (configuration not stated) | i | -8% | i | 1% | -3%
COc1cccc(CNC(=O)Cc2ccc(NC(=O)N3CCCCc4ccccc43)cc2)c1OC | i | / | i | -1% | /
Cc1nc2ccccc2n1CC(=O)N/N=C\C=C\c1ccccc1 | 21µM* | -2% | i | -2% | 3%
CC(C)NC(=O)C1(C)CCN1Cc1cccc(C#N)c1 (configuration not stated) | i | / | i | -1% | /
O=C(CCCc1nc2ccccc2s1)NCc1ccccc1 | 23µM* | -6% | i | 1% | 1%
CCN(Cc1ccc(OC)c(F)c1)C(=O)CCl | ? | 16µM* | ? | 0% | ?
CCN(CC)C(=O)CSc1nc2c(c(=O)n(C)c(=O)n2C)n1Cc1ccccc1 | i | / | i | 2% | /
CC1(C(=O)Nc2ccc3c(c2)OCO3)Cc2c(-c3ccc4c(c3)OCO4)ccnc2O1 (configuration not stated) | ? | / | 5.2µM* | 2% | /
N#Cc1ccsc1NC(=O)CN1CCN(S(=O)(=O)c2ccc3ccccc3c2)CC1 | 6.5µM* | -1% | i | 1% | 23%
COc1ccc(NC(=O)Cn2c(=O)n(Cc3ccccc3Cl)c(=O)c3cc(OC)c(OC)cc32)cc1OC | i | / | i | 2% | /
N#Cc1c[nH]n2c(=O)c3c(nc12)CCC3 | i | 17% | i | 1% | -16%
CCOC(=O)C1=C(N)Oc2cc(O)ccc2C1c1cccc(Cl)c1 (configuration not stated) | ? | ? | ? | 2% | 5.8µM*
O=C(N/N=C/c1c[nH]c2ccccc12)c1[nH]c2ccc(Br)cc2c1-c1ccccc1 | ? | 8.2µM* | 1.6µM* | 10% | ?
